Compound activity (PubChem)
Only some compounds are listed: those with a hit (about 6.1% of all), similar ones and a draw of the others.
D1 agonist = Allosteric Agonists of the Human D1 Dopamine Receptor: qHTS | HEK293 T-REx D1 cells, calcium flux, agonist mode | activation, % at 2 µM | 360,000 tested, 1% active | D(1A) dopamine receptor (Homo sapiens), P21728 | AID 504660, 2011; in the data active means activation above about 30%
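Inducible HEK293 T-REx D1 cells, force-coupled to calcium signalling, were plated at 4000 cells/well with tetracycline and held overnight at 30 C. After no-wash calcium dye loading, compound-evoked calcium rise over 180 s flagged agonists.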
ERG Ets-DNA blk = qHTS for Small Molecule Inhibitors of the ERG Ets/DNA interaction. Transcriptional regulator ERG (Homo sapiens), P11308. fluorescence polarization, His-ERG Ets domain / labelled DNA. Potency, µM (doses to about 76.9 µM), hits mostly inhibitors. 370,000 tested, 0.028% active; active means well fitted inhibition curve with a large enough effect in the polarisation, with a control signal flat; inconclusive means small, poorly fitted or top-dose-only effect, or effect the other way, or a change in a side signal; inactive means no such curve, though single readings can be large or run the other way; the % refers to the polarisation;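 further: polarization taken with two DNA probes labelled with fluorescein and Texas red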
Target sequence (P11308 whole entry, looked up, the tested form may be a part): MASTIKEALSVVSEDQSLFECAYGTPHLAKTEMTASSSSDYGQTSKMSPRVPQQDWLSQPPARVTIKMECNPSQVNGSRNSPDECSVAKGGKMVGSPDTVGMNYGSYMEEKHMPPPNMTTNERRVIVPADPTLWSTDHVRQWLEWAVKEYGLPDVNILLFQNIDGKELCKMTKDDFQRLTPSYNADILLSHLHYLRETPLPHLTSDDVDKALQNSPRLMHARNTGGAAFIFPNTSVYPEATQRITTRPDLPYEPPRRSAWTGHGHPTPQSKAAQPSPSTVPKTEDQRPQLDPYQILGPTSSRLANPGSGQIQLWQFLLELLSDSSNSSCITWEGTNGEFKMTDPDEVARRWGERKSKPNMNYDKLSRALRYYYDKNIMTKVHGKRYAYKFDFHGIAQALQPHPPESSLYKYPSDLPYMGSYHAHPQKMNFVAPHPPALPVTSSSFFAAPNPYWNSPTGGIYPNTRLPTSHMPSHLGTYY
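His-tagged ERG Ets domain (1 uM in the protein solution; 300mM KCl, 50mM Tris-HCl, 1mM EDTA, 1mM DTT, pH 7.5) received compound, then a probe mix of 5 nM fluorescein-DNA and 100nM Texas-615-DNA. Fluorescence polarization was read for both dyes.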
D1 PAM = Potentiators of Human D1 Dopamine Receptor: qHTS | D(1A) dopamine receptor (Homo sapiens), P21728 | HEK293 TREx D1 cells, calcium flux, dopamine EC20 potentiation | potentiation, % at 10 µM | 360,000 tested, 0.036% active | AID 504651, 2011; in the data active means potentiation above about 30%
D3 antag = qHTS of D3 Dopamine Receptor Antagonist: qHTS; D(3) dopamine receptor (Homo sapiens), P35462; D3R cells, DiscoveRx beta-arrestin luminescence, antagonist mode; active compounds read low; max response, negative = inhibition, %; 360,000 tested, 2.5% active; AID 652054, 2013; in the data active means max response below about -50%; inconclusive means no clear call, values can overlap the other calls
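Cells expressing the human receptor were seeded at 1500 cells/well, incubated overnight at 37 degrees C in 5% CO2, then exposed to library compounds with dopamine controls for 90 minutes at 37 degrees C before luminescent detection.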
DRD3 agonist = qHTS of D3 Dopamine Receptor Agonist: qHTS | D(3) dopamine receptor (Homo sapiens), P35462 | D3R DiscoveRx beta-arrestin cells, luminescence, 90 min | max activation, % | 410,000 tested, 0.58% active | AID 652048, 2013; in the data active means max activation above about 30%
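Cells at 1500/well, incubated overnight, then treated with pinned compounds (dopamine as control) for 90 min at 37 degrees C. DiscoveRx reagent added for 30 - 60 minutes at room temperature; luminescence read.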
D1 antagonist = Antagonist of Human D 1 Dopamine Receptor: qHTS | HEK293 TREx D1 cells, calcium flux, dopamine EC80; active compounds read low | AID 504652, 2011 | activity change, negative = inhibition, % at 10 µM | 360,000 tested, 3.2% active | D(1A) dopamine receptor (Homo sapiens), P21728; in the data active means activity change below about -30%
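After overnight tetracycline induction at 30 C, force-coupled D1 HEK293 cells took up a no-wash calcium dye at room temperature. Compounds were added and monitored 180 s, and the response to EC80 dopamine was then recorded.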
Numbers stand for hits; - = inactive; ? = inconclusive; . = no result shown; ! = a repeat was not active.

SMILES | D1 agonist | ERG Ets-DNA blk | D1 PAM | D3 antag | DRD3 agonist | D1 antagonist
CC(NC(=O)CN(c1cccc(C(F)(F)F)c1)S(=O)(=O)c1ccc(Cl)c([N+](=O)[O-])c1)c1ccccc1 (stereo not given) | - | - | - | -54 | - | -
COc1ccccc1N1CCN(C(=O)c2cc3c(-c4ccccc4F)nn(C)c3s2)CC1 | - | - | - | . | 56 | -
C=CC[C@@H](CC(=O)OC(C)(C)C)C(=O)OC[C@@H]1CCCN1C(=O)[C@@H](CC=C)CC(=O)N[C@H](CO)Cc1ccccc1 | . | - | . | - | - | .
OC(CN1CCN(c2cccc(Cl)c2)CC1)c1ccccc1 (stereo not given) | - | - | - | ? | - | -35
COc1ccccc1C1NC=C([N+](=O)[O-])C=C1[N+](=O)[O-] (stereo not given) | - | ? | - | -62.2 | - | -
N#C/C(=C/c1ccc(CNC(=O)C(=O)Nc2cc(Cl)cc(Cl)c2)o1)C(=O)NCc1cccnc1 | - | - | - | - | - | -62.9
CCN1CCCC1CNC(=O)c1cc2c(OC)c(OC)c(OC)cc2[nH]1 (stereo not given) | - | - | - | -61 | - | -
N#CNC(=Nc1cccc(F)c1)SCc1ccccc1F | - | - | - | - | - | -39.7
C/C(=N\NC(=O)COc1ccccc1-c1ccccc1)c1cccnc1 | - | - | - | - | - | -
CC(C)(C)NC(=O)C(c1ccncc1)N(Cc1cccs1)C(=O)Cn1nnc(-c2ccc(F)cc2)n1 (stereo not given) | - | - | - | - | - | -32.9
COc1ccc(CCNC(=O)Cn2cnc3sc(C)c(-c4ccc(F)cc4)c3c2=O)cc1OC | 33.9 | - | - | - | - | .
COc1ccccc1CCNC(=O)CCNS(=O)(=O)c1ccc(NC(C)=O)cc1 | - | - | - | - | - | -
CC1CCN(C(=O)Cn2cc(C(F)(F)F)ccc2=O)c2ccccc2S1 (stereo not given) | . | - | . | - | - | .
CCOC(=O)[C@@H]1[C@H]2COc3cc(OC)ccc3[C@@H]2N2C(=O)N(c3ccc(OC)cc3)C(=O)[C@@]12C | . | - | . | - | - | .
O=S(=O)(Nc1cc(S(=O)(=O)N2CCOCC2)ccc1NCC1CCCO1)c1ccccc1 (stereo not given) | - | - | . | - | - | -
c1ccc(-c2nnc(CN3CCN(c4ccccn4)CC3)o2)cc1 | - | - | - | . | 98 | -
CCN1/C(=C(\O)c2ccccc2)C(=O)c2ccccc2S1(=O)=O | - | - | - | -56.4 | - | -
CCCc1cc2c(cc1NC(=O)c1ccccc1Cl)OCO2 | - | - | - | - | - | -
Cc1ccccc1N1C(=O)C(Cl)=C(N2CCN(c3ccccc3)CC2)C1=O | - | - | - | - | - | -
CC(C)c1ccccc1NC(=O)CN1C(=O)c2cccc3cccc1c23 | - | - | - | . | - | -
CCOC(=O)c1ccc(NC(=S)N(CCN2CCCCCC2)Cc2cccs2)cc1 | - | - | - | -75 | - | -
COc1ccc(OC)c(/C(O)=C/C(=O)C(=O)Nc2cc(C)ccc2OC)c1 | - | - | - | -56.6 | - | -
CCCN(CCC)C(=O)Cn1c(=O)n(-c2ccc(C)cc2)c(=O)c2ccc(C(=O)NCc3ccccc3Cl)cc21 | - | - | - | . | - | -66
CN(CC(=O)Nc1ccc(Cl)cc1F)C1CCS(=O)(=O)C1 (stereo not given) | - | - | - | - | - | -
CCN1CCN(c2nc3ccccn3c(=O)c2/C=C(\C#N)S(=O)(=O)c2ccccc2)CC1 | - | - | - | - | - | -65.7
SMILES | D1 agonist | ERG Ets-DNA blk | D1 PAM | D3 antag | DRD3 agonist | D1 antagonist
CC(=O)Nc1cc(C(=O)N2CCCC2)ccc1Sc1ccc(C)cc1 | - | - | - | - | 41.4 | -
COc1ccc(NC(=O)CCc2c(C)nn(-c3ccc(N4CCCCC4)nn3)c2C)cc1Cl | - | - | - | . | - | -
COC(=O)c1ccc(/C=C(\C#N)C(=O)NC(C)c2ccccc2)cc1 (stereo not given) | - | - | - | -55.5 | - | -
Cc1cccc(C)c1OCC(=O)NCc1nnc(SCC(=O)NC2CCCCC2)n1C | - | - | - | -72 | - | -
Cc1ccc(C(=O)N/C(=C/c2ccco2)C(=O)N2CCCCC2)cc1 | - | - | - | - | - | -
COc1ccc(/C=N/Nc2ccc([N+](=O)[O-])cc2)cc1Cn1cc([N+](=O)[O-])cn1 | - | - | - | ? | - | .
O=C(NCC(=O)N1CCCC(C(F)(F)F)C1)c1ccc(Br)o1 (stereo not given) | - | - | - | - | - | -
COc1cccc(C2=CC(c3ccc(N(C)C)cc3)n3nnnc3N2)c1 (stereo not given) | - | - | - | - | - | -36
O=C(NCCc1ccccc1)C1CCN(Cc2cccc3ccccc23)CC1 | - | - | - | - | - | -
CC(C)CN1CN(Cc2ccccc2)CNC1=S | - | - | - | - | - | -31
COc1cc(OC)c(NC(=S)Nc2cc(Cl)cc(Cl)c2)cc1Cl | - | - | - | - | - | -
Cc1ccccc1CN1CCC(CNc2ncnc3onc(-c4ccc(F)cc4)c23)CC1 | - | - | - | . | - | -
O=C(CCC(=O)N/N=C/c1ccc(Br)s1)NCc1ccccc1 | - | - | - | - | - | -
CCCCOc1ccc(C2c3c(oc4ccccc4c3=O)C(=O)N2c2nc(C)c(C(=O)OCC)s2)cc1OC (stereo not given) | - | - | - | . | - | -31
O=C(NCC(O)c1ccccc1)c1cccs1 (stereo not given) | - | - | - | - | - | -
CC(NC(=S)NCCc1ccccc1)C(c1cccs1)N1CCN(Cc2ccccc2)CC1 (stereo not given) | - | - | - | -79.4 | - | -
CCCCN(CC)CCNc1c(NC2CCN(C(=O)OCC)CC2)c(=O)c1=O | - | - | . | - | - | -62.6
O=[N+]([O-])c1ccccc1C=NNc1ccccc1 | . | - | . | - | - | .
CC(OC(=O)CN1C(=O)NC2(CCCC2)C1=O)C(=O)Nc1cccc(Cl)c1Cl (stereo not given) | - | - | - | - | - | -51
CC1CCC(=NNC(=O)c2ccccc2-n2cccc2)CC1 (stereo not given) | - | - | - | - | - | -
CCN(CC)CCNCc1cc(Cl)c(OCC(=O)Nc2ccccc2)c(OC)c1 | - | - | - | - | - | -
Cc1c(NC(=O)c2ccc(CN3CCc4ccccc4C3)cc2)c(=O)n(-c2ccccc2)n1C | - | - | - | -79 | - | -
